The source made the active and inactive calls. How the source made its calls: active means hit-call score of the fitted dose curve at least 0.9, where 1 is the maximum; inactive means score below 0.9.
Columns and labels:
Details in all cases: mRNA level, 48 h; actives raise or lower the signal
[1] = read-out: Cytochrome P450 3A4 (Homo sapiens) (UniProt P08684); experiment: LTEA_HepaRG_CYP3A4: Life Technologies and Expression Analysis (LTEA) Assay for CYP3A4 using HepaRG (AID 2283487)
Outline: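 In a human hepatic line (HepaRG), duplicate wells were treated 48 h with up to 100 uM chemical in half-log dilutions. Endpoint: CYP3A4 mRNA induction or loss relative to 0.5% DMSO vehicle, by qRT-PCR.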

[2] = read-out: DNA damage-inducible transcript 3 (DDIT3), DDIT3 (gene 1649); experiment: LTEA_HepaRG_DDIT3: Life Technologies and Expression Analysis (LTEA) Assay for DNA damage-inducible transcript 3 (DDIT3) using HepaRG (AID 2283488)
Outline: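 Changes in DDIT3 transcript, in either direction relative to 0.5% DMSO vehicle, were quantified by TaqMan qRT-PCR after 48 h chemical exposure of HepaRG cells at 8 concentrations, maximum 100 uM.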

[3] = read-out: Pro-epidermal growth factor (Homo sapiens) (UniProt P01133); experiment: LTEA_HepaRG_EGF: Life Technologies and Expression Analysis (LTEA) Assay for Epidermal growth factor (EGF) using HepaRG (AID 2283489)
Outline: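 Differentiated human HepaRG cells, plated 48 h then switched to serum-free induction medium, were exposed for 48 h to test chemicals (8-point half-log series, top 100 uM, 0.5% DMSO). EGF mRNA was quantified by qRT-PCR, normalized to ACTB, GAPDH, POLR2A.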

[4] = read-out: Early growth response protein 1 (EGR1) transcription factor, EGR1 (gene 1958); experiment: LTEA_HepaRG_EGR1: Life Technologies and Expression Analysis (LTEA) Assay for Early growth response protein 1 (EGR1) transcription factor using HepaRG (AID 2283490)
Outline: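 Differentiated HepaRG cells in serum-free induction medium exposed 48 hours, duplicate, to 8 half-log concentrations up to 100 uM in 0.5% DMSO. EGR1 mRNA measured by TaqMan qRT-PCR, normalized to ACTB, GAPDH, POLR2A; bidirectional fit versus DMSO.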

[5] = read-out: Ezrin (EZR), EZR (gene 7430); experiment: LTEA_HepaRG_EZR: Life Technologies and Expression Analysis (LTEA) Assay for Ezrin (EZR) using HepaRG (AID 2283491)
Outline: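 Gain or loss of EZR mRNA is scored relative to 0.5% DMSO in human HepaRG cultures treated 48 h with test chemicals in duplicate, eight half-log concentrations from 100 uM.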

[6] = read-out: Cytochrome P450 3A7 (Homo sapiens) (UniProt P24462); experiment: LTEA_HepaRG_CYP3A7: Life Technologies and Expression Analysis (LTEA) Assay for CYP3A7 using HepaRG (AID 2283492)
Outline: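 HepaRG cells plated 48 h, then dosed in serum-free induction medium for 48 h at 8 concentrations (top 100 uM, half-log steps, 0.5% DMSO). CYP3A7 mRNA by qRT-PCR, normalised to ACTB/GAPDH/POLR2A; bidirectional fit versus DMSO.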

CYP3A5 (gene 1577) = experiment: LTEA_HepaRG_CYP3A5: Life Technologies and Expression Analysis (LTEA) Assay for CYP3A5 using HepaRG (AID 2283493)
Outline: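 mRNA induction or loss of CYP3A5 assessed in HepaRG after 48 h dosing, 100 uM top concentration, duplicate wells; TaqMan qRT-PCR with ACTB, GAPDH, POLR2A normalization; 0.5% DMSO as negative control.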

[7] = read-out: Fatty Acid-Binding Protein 1 (FABP1), FABP1 (gene 2168); experiment: LTEA_HepaRG_FABP1: Life Technologies and Expression Analysis (LTEA) Assay for Fatty Acid-Binding Protein 1 (FABP1) using HepaRG (AID 2283494)
Outline: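 Differentiated human HepaRG cells exposed 48 h in serum-free induction medium to eight half-log concentrations up to 100 uM (0.5% DMSO), duplicate. FABP1 mRNA by qRT-PCR, normalised to ACTB, GAPDH, POLR2A; bidirectional fitting against DMSO.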

[8] = read-out: Cytochrome P450 4A22 (Homo sapiens) (UniProt Q5TCH4); experiment: LTEA_HepaRG_CYP4A22: Life Technologies and Expression Analysis (LTEA) Assay for Cytochrome P450 4A22 (CYP4A22) using HepaRG (AID 2283495)
Outline: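 qRT-PCR of CYP4A22 mRNA (Fluidigm TaqMan, normalized to three housekeeping genes) after 48 h chemical exposure of HepaRG cells; 8-point half-log series, top 100 uM, 0.5% DMSO vehicle. Bidirectional curve fitting vs DMSO baseline.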

[9] = read-out: Cytochrome P450 7A1 (Homo sapiens) (UniProt P22680); experiment: LTEA_HepaRG_CYP7A1: Life Technologies and Expression Analysis (LTEA) Assay for Cytochrome P450 7A1 (CYP7A1) using HepaRG (AID 2283496)
Outline: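 Gene expression endpoint in human HepaRG liver cells treated for 48 h with test chemicals (up to 100 uM, 0.5% DMSO). Values come from bidirectional concentration-response fitting versus DMSO.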

[10] = read-out: Glutathione S-Transferase (GSTA2), GSTA2 (gene 2939); experiment: LTEA_HepaRG_GSTA2: Life Technologies and Expression Analysis (LTEA) Assay for Glutathione S-Transferase (GSTA2) using HepaRG (AID 2283497)
Outline: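 Differentiated human HepaRG cells were exposed in duplicate for 48 h in serum-free induction medium, 8 points from 100 uM top in half-log steps, 0.5% DMSO. GSTA2 mRNA was measured by TaqMan qRT-PCR, normalized to ACTB, GAPDH and POLR2A; bidirectional fit versus DMSO.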

[11] = read-out: Glutamate-cysteine ligase catalytic (GCLC), GCLC (gene 2729); experiment: LTEA_HepaRG_GCLC: Life Technologies and Expression Analysis (LTEA) Assay for Glutamate-cysteine ligase catalytic (GCLC) using HepaRG (AID 2283498)
Outline: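 Differentiated HepaRG cells exposed 48 h in serum-free induction medium, eight-point half-log series topping at 100 uM in 0.5% DMSO, duplicates. GCLC mRNA by qRT-PCR normalized to ACTB, GAPDH and POLR2A, fitted bidirectionally versus DMSO.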

[12] = read-out: growth arrest and DNA damage 45 (GADD45G), GADD45G (gene 10912); experiment: LTEA_HepaRG_GADD45G: Life Technologies and Expression Analysis (LTEA) Assay for growth arrest and DNA damage 45 (GADD45G) using HepaRG (AID 2283499)
Outline: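 Differentiated human HepaRG cells in serum-free induction medium were exposed for 48 h to 8 half-log concentrations up to 100 uM in 0.5% DMSO, in duplicate. GADD45G mRNA was measured by TaqMan qRT-PCR, normalised to ACTB, GAPDH and POLR2A, and fitted bidirectionally against DMSO.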

[13] = read-out: Glutamate-cysteine ligase regulatory (GCLM), GCLM (gene 2730); experiment: LTEA_HepaRG_GCLM: Life Technologies and Expression Analysis (LTEA) Assay for Glutamate-cysteine ligase regulatory (GCLM) using HepaRG (AID 2283500)
Outline: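 Human liver HepaRG cultures receive test chemicals for 48 hours at up to 100 uM in 0.5% DMSO. GCLM expression is measured by qRT-PCR and analysed for increases or decreases against vehicle.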

[14] = read-out: Heat shock 70 kDa protein 1 (HSPA1A), gene 3303; experiment: LTEA_HepaRG_HSPA1A: Life Technologies and Expression Analysis (LTEA) Assay for Heat shock 70 kDa protein 1 (HSPA1A) using HepaRG (AID 2283502)
Outline: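 HSPA1A induction in human HepaRG liver cells is measured after 48 h of chemical treatment (100 uM maximum, 0.5% DMSO vehicle). Expression comes from qRT-PCR normalized to endogenous controls.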

[15] = read-out: Hypoxia-inducible factor 1-alpha (Homo sapiens) (UniProt Q16665); experiment: LTEA_HepaRG_HIF1A: Life Technologies and Expression Analysis (LTEA) Assay for Hypoxia-inducible factor 1 (HIF1A) Trancription factor using HepaRG (AID 2283503)
Outline: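 HepaRG, 48 h exposure, 8-pt half-log series from 100 uM, 0.5% DMSO vehicle, duplicates. Readout: HIF1A transcript by qRT-PCR (Fluidigm array), housekeeping-normalised. Bidirectional curve fit vs DMSO baseline.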

[16] = read-out: 3-Hydroxy-3-Methylglutaryl-CoA Synthase 2 (HMGCS2), HMGCS2 (gene 3158); experiment: LTEA_HepaRG_HMGCS2: Life Technologies and Expression Analysis (LTEA) Assay for 3-Hydroxy-3-Methylglutaryl-CoA Synthase 2 (HMGCS2) using HepaRG (AID 2283504)
Outline: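 Differentiated human HepaRG cells were exposed in duplicate for 48 h in serum-free induction medium to eight concentrations (top 100 uM, half-log steps, 0.5% DMSO). HMGCS2 mRNA was quantified by TaqMan qRT-PCR, normalised to ACTB, GAPDH and POLR2A, then fitted bidirectionally against DMSO.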

HGF (gene 3082) = experiment: LTEA_HepaRG_HGF: Life Technologies and Expression Analysis (LTEA) Assay for Hepatocyte Growth Facto (HGF) using HepaRG (AID 2283505)
Outline: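 Differentiated human HepaRG cells in serum-free induction medium were exposed in duplicate for 48 h to eight concentrations (top 100 uM, half-log steps, 0.5% DMSO). HGF mRNA was quantified by qRT-PCR, normalized to ACTB, GAPDH and POLR2A.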

[17] = read-out: Insulin Like Growth Factor 1 (IGF1), IGF1 (gene 3479); experiment: LTEA_HepaRG_IGF1: Life Technologies and Expression Analysis (LTEA) Assay for Insulin Like Growth Factor 1 (IGF1) using HepaRG (AID 2283506)
Outline: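 Using human HepaRG liver cells, IGF1 transcript induction or suppression is measured 48 h after dosing across eight concentrations capped at 100 uM. Values derive from bidirectional concentration-response fitting with DMSO as baseline.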

[18] = read-out: Glutathione S-transferase M3 (GSTM3), GSTM3 (gene 2947); experiment: LTEA_HepaRG_GSTM3: Life Technologies and Expression Analysis (LTEA) Assay for Glutathione S-transferase M3 (GSTM3) using HepaRG (AID 2283501)
Outline: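 Differentiated HepaRG cells in serum-free induction medium were exposed in duplicate for 48 h to 8 half-log concentrations up to 100 uM in 0.5% DMSO. GSTM3 mRNA was measured by TaqMan qRT-PCR, normalized to ACTB/GAPDH/POLR2A, and fitted bidirectionally versus DMSO.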

Sequence of Cytochrome P450 3A7 (Homo sapiens) (P24462 whole entry, looked up): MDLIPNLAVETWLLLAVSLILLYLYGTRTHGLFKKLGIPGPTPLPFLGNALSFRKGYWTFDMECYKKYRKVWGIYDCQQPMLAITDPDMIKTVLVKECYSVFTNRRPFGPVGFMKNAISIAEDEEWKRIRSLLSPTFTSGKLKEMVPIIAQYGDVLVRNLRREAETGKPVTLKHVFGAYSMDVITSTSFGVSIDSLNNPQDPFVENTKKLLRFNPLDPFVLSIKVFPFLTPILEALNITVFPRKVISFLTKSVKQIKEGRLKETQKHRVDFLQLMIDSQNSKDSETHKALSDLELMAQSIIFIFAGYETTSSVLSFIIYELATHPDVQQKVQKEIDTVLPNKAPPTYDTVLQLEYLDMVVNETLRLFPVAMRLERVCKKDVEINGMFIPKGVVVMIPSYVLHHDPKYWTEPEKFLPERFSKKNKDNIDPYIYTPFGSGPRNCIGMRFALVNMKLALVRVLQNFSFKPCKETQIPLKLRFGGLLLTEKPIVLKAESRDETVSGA
Sequence of Hypoxia-inducible factor 1-alpha (Homo sapiens) (Q16665 whole entry, looked up): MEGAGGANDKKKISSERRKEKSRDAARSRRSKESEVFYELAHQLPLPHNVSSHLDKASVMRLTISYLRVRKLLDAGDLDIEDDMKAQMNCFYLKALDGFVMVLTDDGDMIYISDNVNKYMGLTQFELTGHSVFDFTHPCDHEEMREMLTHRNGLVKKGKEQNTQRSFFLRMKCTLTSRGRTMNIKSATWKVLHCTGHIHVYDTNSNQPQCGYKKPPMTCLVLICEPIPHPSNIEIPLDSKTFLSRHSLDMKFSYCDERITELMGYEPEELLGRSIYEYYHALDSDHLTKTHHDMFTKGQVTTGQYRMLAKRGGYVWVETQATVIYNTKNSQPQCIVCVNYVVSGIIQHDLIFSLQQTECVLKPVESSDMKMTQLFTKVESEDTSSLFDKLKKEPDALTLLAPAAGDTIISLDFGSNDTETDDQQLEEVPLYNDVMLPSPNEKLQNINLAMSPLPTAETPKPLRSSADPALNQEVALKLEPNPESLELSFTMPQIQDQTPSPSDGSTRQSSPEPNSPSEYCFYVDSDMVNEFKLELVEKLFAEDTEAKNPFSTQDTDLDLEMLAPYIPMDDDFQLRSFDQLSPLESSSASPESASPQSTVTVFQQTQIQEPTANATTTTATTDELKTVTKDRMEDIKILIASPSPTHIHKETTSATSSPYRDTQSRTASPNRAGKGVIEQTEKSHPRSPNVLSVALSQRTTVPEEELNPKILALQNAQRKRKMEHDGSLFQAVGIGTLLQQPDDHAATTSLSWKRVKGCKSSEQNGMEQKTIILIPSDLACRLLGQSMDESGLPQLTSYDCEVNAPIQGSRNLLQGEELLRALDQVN
Sequence of Cytochrome P450 3A4 (Homo sapiens) (P08684 whole entry, looked up): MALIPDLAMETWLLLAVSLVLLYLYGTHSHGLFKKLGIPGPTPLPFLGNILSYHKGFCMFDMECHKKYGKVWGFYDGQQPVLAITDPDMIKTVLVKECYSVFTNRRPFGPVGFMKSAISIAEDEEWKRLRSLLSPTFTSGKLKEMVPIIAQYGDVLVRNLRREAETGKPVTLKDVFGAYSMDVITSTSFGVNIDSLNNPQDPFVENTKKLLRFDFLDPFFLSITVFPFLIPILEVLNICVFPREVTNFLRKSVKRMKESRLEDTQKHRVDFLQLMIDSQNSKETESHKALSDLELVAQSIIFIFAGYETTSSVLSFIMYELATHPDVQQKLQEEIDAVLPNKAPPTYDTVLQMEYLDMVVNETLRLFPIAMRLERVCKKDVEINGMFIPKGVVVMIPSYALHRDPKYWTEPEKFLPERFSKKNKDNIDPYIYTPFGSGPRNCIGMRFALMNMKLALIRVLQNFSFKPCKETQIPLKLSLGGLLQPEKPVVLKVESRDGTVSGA

CCC(=NOC/C=C/Cl)C1=C(O)CC(C2CCOCC2)CC1=O (stereo not drawn)
outcome [1]: inactive
outcome [2]: inactive
outcome [3]: inactive
outcome [4]: inactive
outcome [5]: inactive
outcome [6]: inactive
outcome (CYP3A5 (gene 1577)): inactive
outcome [7]: inactive
outcome [8]: inactive
outcome [9]: inactive
outcome [10]: inactive
outcome [11]: inactive
outcome [12]: inactive
outcome [13]: inactive
outcome [14]: inactive
outcome [15]: inactive
outcome [16]: inactive
outcome (HGF (gene 3082)): inactive
outcome [17]: inactive

CCc1cccc(C)c1N(C(=O)CCl)C(C)COC (stereo not drawn)
AC50 [1]: 11.3 µM (active)
outcome [2]: inactive
outcome [3]: inactive
outcome [4]: inactive
outcome [5]: inactive
outcome [6]: inactive
outcome (CYP3A5 (gene 1577)): inactive
AC50 [7]: 37.9 µM (active)
outcome [8]: inactive
AC50 [10]: 18 µM (active)
outcome [11]: inactive
outcome [12]: inactive
outcome [13]: inactive
outcome [14]: inactive
outcome [15]: inactive
outcome [16]: inactive
outcome (HGF (gene 3082)): inactive
AC50 [17]: 50 µM (active)

CCOC(=O)COc1cc(-c2nn(C)c(OC(F)F)c2Cl)c(F)cc1Cl
AC50 [1]: 22.8 µM (active)
outcome [2]: inactive
outcome [4]: inactive
outcome [5]: inactive
AC50 [6]: 30.1 µM (active)
outcome (CYP3A5 (gene 1577)): inactive
outcome [7]: inactive
outcome [8]: inactive
outcome [10]: inactive
outcome [11]: inactive
outcome [12]: inactive
outcome [13]: inactive
outcome [14]: inactive
outcome [15]: inactive
outcome [16]: inactive
outcome (HGF (gene 3082)): inactive
outcome [17]: inactive

O=[N+]([O-])c1cc(C(F)(F)F)c(Cl)c([N+](=O)[O-])c1Nc1ncc(C(F)(F)F)cc1Cl
AC50 [1]: 30.2 µM (active)
outcome [2]: inactive
AC50 [4]: 90.7 µM (active)
outcome [5]: inactive
AC50 [6]: 23.1 µM (active)
AC50 (CYP3A5 (gene 1577)): 66.7 µM (active)
AC50 [7]: 16.4 µM (active)
AC50 [8]: 23.1 µM (active)
AC50 [10]: 24.9 µM (active)
AC50 [11]: 69.3 µM (active)
outcome [12]: inactive
outcome [13]: inactive
outcome [18]: inactive
outcome [14]: inactive
AC50 [15]: 31.9 µM (active)
AC50 [16]: 36.5 µM (active)
outcome (HGF (gene 3082)): inactive
AC50 [17]: 79.4 µM (active)

CC(C)[C@H](C(=O)O[C@H](C#N)c1cccc(Oc2ccccc2)c1)c1ccc(Cl)cc1
AC50 [1]: 10.5 µM (active)
outcome [2]: inactive
outcome [5]: inactive
outcome [6]: inactive
outcome (CYP3A5 (gene 1577)): inactive
outcome [7]: inactive
outcome [8]: inactive
outcome [9]: inactive
outcome [10]: inactive
outcome [11]: inactive
outcome [12]: inactive
outcome [13]: inactive
outcome [14]: inactive
outcome [15]: inactive
outcome [16]: inactive
outcome (HGF (gene 3082)): inactive
AC50 [17]: 50 µM (active)

CCOP(=O)(SC(C)CC)N1CCSC1=O (stereo not drawn)
AC50 [1]: 16.1 µM (active)
outcome [2]: inactive
outcome [4]: inactive
outcome [5]: inactive
outcome [6]: inactive
outcome (CYP3A5 (gene 1577)): inactive
AC50 [7]: 16.1 µM (active)
AC50 [8]: 12.6 µM (active)
outcome [10]: inactive
outcome [11]: inactive
outcome [12]: inactive
outcome [13]: inactive
outcome [14]: inactive
outcome [15]: inactive
AC50 [16]: 21.3 µM (active)
AC50 [17]: 21 µM (active)

CCC(CC)Nc1c([N+](=O)[O-])cc(C)c(C)c1[N+](=O)[O-]
AC50 [1]: 25.4 µM (active)
outcome [2]: inactive
outcome [4]: inactive
outcome [5]: inactive
AC50 [6]: 16.7 µM (active)
outcome (CYP3A5 (gene 1577)): inactive
AC50 [7]: 50 µM (active)
outcome [8]: inactive
outcome [9]: inactive
outcome [10]: inactive
outcome [11]: inactive
outcome [12]: inactive
outcome [13]: inactive
outcome [14]: inactive
outcome [15]: inactive
outcome [16]: inactive
outcome (HGF (gene 3082)): inactive
AC50 [17]: 61.1 µM (active)
